Screening results (PubChem)
Only some compounds are listed: those with a hit (about 11% of all), similar ones and a draw of the others.
HP1b chromo inh – inhibitors of HP1-beta chromodomain binding to methylated histone tails; P83916; AlphaScreen HP1-beta / biotin-H3K9me3 peptide binding; Potency, µM (series often up to 114 µM), for inactives: at the highest dose activity change, negative = inhibition, actives largely listed as inhibitors; 0.56% of 390,000 active; note: nearly all actives have a fitted effect of over 70% in size
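HP1-beta protein (50 nM final) preincubated 30 min at room temperature with biotinylated H3(1-18)K9me3 peptide (50 nM) in PBS pH 7.4, 0.01% Tween-20, then compound added for 30 min. AlphaScreen streptavidin donor/nickel chelate acceptor beads (10 ug/mL final), 30 min dark, luminescence read.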
L3MBTL1 block – L3MBTL1 (human) inhibition | AID 485360 | Q9Y468 | Potency, µM (highest dose often 57.1 µM), inactives show at the top dose activity, negative = inhibition, most hits filed as inhibitors | 0.66% of 230,000 active | AlphaScreen L3MBTL1–H3K9me1 peptide binding; note: % is set by controls: 0 for no effect and ±100 for the full control effect; nearly all actives have a fitted effect of over 60% in size
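AlphaScreen assay: L3MBTL1 (50 nM final) was preincubated 30 min at room temperature with biotinylated H3(1-15)K9me1 peptide (75 nM final), then 30 min with library compounds; streptavidin donor and nickel chelate acceptor beads (10 ug/mL final) added, 30 min dark.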
BAZ2B block – BAZ2B (human) inhibition | AlphaScreen BAZ2B-H3K14Ac peptide displacement | Potency, µM (titrated, usually from 114 µM), inactives show top-dose activity change, negative = inhibition, usual class: inhibitors | 4.4% of 360,000 active; note: % is set by controls: 0 for no effect and ±100 for the full control effect; nearly all actives have a fitted effect of over 60% in size
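AlphaScreen displacement: compounds (up to 110uM) incubated 30 min at room temperature with a preformed 50 nM BAZ2B/50 nM biotinylated H3K14Ac peptide complex in PBS pH 7.4 with Tween-20. Donor and acceptor beads at 10 ug/mL final added, 20 min light-protected before reading.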
G9a block – G9a (human) methyltransferase inhibition; Q96KQ7; G9a H3K9 monomethylation, AlphaScreen, 2 h; Potency, µM (series often up to 102 µM), for the others: top-dose activity, negative = inhibition, most hits filed as inhibitors; 8.8% of 350,000 active; note: % is set by controls: 0 for no effect and ±100 for the full control effect; nearly all actives have a fitted effect of over 75% in size
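Enzyme 20 nM + cpd, 15 min RT; add b-H3K9 pep 500 nM / SAM 20 uM; 2 h RT; anti-H3K9me1 Ab 0.5 ug/mL + SA donor / anti-rabbit acceptor beads 20 ug/mL each, 10 min; AlphaScreen read.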
JMJD2A Tudor inh – blocks the human JMJD2A Tudor domain; O75164; AlphaScreen JMJD2A-Tudor / H3K4me3 peptide binding; Potency, µM (titrated, usually from 114 µM), for the others: at the top dose activity change, negative = inhibition, usual class: inhibitors; 4.4% of 390,000 active; note: % is set by controls: 0 for no effect and ±100 for the full control effect; nearly all actives have a fitted effect of over 50% in size
Target sequence (O75164 whole entry, looked up, the tested form may be a part): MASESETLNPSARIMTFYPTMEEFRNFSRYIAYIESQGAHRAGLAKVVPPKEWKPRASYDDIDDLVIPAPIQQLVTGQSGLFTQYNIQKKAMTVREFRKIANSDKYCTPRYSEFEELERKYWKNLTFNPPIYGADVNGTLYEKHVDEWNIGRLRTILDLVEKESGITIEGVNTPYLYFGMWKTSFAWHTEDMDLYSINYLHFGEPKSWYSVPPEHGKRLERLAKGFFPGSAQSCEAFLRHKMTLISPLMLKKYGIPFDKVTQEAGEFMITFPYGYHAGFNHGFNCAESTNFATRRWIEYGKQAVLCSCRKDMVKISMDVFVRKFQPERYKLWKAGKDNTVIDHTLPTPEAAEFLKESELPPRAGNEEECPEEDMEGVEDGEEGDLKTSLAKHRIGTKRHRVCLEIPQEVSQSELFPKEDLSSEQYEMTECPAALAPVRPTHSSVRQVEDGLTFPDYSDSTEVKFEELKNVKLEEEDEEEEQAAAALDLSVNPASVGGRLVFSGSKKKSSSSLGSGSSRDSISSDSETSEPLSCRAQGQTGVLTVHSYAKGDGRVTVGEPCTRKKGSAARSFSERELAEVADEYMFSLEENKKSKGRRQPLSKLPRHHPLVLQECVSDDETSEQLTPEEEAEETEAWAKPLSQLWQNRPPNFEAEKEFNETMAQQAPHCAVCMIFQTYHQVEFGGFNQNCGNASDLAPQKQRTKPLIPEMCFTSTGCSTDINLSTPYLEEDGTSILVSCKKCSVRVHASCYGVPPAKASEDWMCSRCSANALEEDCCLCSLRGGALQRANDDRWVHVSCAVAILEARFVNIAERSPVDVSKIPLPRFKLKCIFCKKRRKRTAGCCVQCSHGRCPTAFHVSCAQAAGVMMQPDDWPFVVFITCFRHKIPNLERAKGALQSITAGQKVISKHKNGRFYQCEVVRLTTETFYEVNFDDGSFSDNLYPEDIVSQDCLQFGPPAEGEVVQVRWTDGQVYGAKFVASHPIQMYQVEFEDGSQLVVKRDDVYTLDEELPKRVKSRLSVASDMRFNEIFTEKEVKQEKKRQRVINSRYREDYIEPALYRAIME
* = called active by the depositor; [ ] = dose if it differs, or a comment. Calls come from the whole dose curve; as a rule, active = well fitted inhibition curve with a large enough effect; inconclusive = small, poorly fitted or top-dose-only effect; inactive = no such curve, though single readings can be large or run the other way. Potency is the fitted concentration of half-maximal effect.

COc1ccc(-c2n[nH]c3c2C(c2ccc(Cl)cc2Cl)NC3=O)cc1 (stereo unspecified) was read as HP1b chromo inh -4.3%, G9a block inconclusive and JMJD2A Tudor inh inconclusive.
`Cc1ccc(CN2CCC(CNC(=O)Nc3c(C)cccc3C)C2)cc1` (stereo unspecified) gave HP1b chromo inh 25.6%, BAZ2B block -6.3%, G9a block -43.4%[59 µM] and JMJD2A Tudor inh -11.0%.
`CCCCN(C(=O)c1c(CC)noc1C)c1c(N)n(CCC)c(=O)[nH]c1=O` gave HP1b chromo inh 13.5%, L3MBTL1 block 2.9%, BAZ2B block 13.9%, G9a block 3.8%[12.7 µM] and JMJD2A Tudor inh -11.7%.
`COc1ccc(C(OCC(O)CN2CCC(O)CC2)c2ccc(OC)cc2)cc1` (stereo unspecified) gave HP1b chromo inh -2.4%, BAZ2B block -14.4%, G9a block -13.1% and JMJD2A Tudor inh -18.2%.
Cc1ccc(C(=O)NCCCNC(=O)COc2ccc(C)c(C)c2)cn1 was read as HP1b chromo inh 5.2%, BAZ2B block -11.0%, G9a block -19.1% and JMJD2A Tudor inh -1.0%.
Screening COc1ccc(Nc2c([N+](=O)[O-])ccc3c2=NC2(CCCCC2)N=3)cc1 returned HP1b chromo inh 8.91µM*, L3MBTL1 block inconclusive, BAZ2B block 7.08µM*, G9a block 10µM* and JMJD2A Tudor inh 15.8µM*.
For CCC(C)N(C(=O)COC(=O)CSc1ccc([N+](=O)[O-])cc1)C1CCS(=O)(=O)C1 (stereo unspecified) the results were HP1b chromo inh 19.0%, BAZ2B block -27.3%, G9a block 39.8µM* and JMJD2A Tudor inh -8.2%.
Screening Cc1ccc(-n2c(SCc3cc(=O)n4ccsc4n3)nnc2-c2cccnc2)c(C)c1 returned HP1b chromo inh 9.1%, L3MBTL1 block inconclusive, BAZ2B block 56.2µM*, G9a block inconclusive and JMJD2A Tudor inh -27.3%.
`O=C(NCc1ccc(Cl)cc1)c1ccc(CNS(=O)(=O)c2ccc(F)cc2)cc1` gave HP1b chromo inh 23.6%, BAZ2B block 3.7%, G9a block -16.9%[59 µM] and JMJD2A Tudor inh -4.2%.
For O=C(Nc1ccccc1N1CCCCC1)C1CCN(C(=O)c2ccc(Cl)cc2)CC1 the results were HP1b chromo inh 16.0%, L3MBTL1 block -7.2%, BAZ2B block -0.7%, G9a block inconclusive and JMJD2A Tudor inh -17.8%.
Screening CCCC(=O)Nc1cc(C)c(NC(=O)c2ccccn2)cn1 returned HP1b chromo inh 36.7%, L3MBTL1 block -0.5%, BAZ2B block 50.1µM*, G9a block 7.94µM* and JMJD2A Tudor inh inconclusive.
Cc1cccc(NC(=O)c2c(C)oc3ncn(CC(C)C)c(=O)c23)n1 was read as HP1b chromo inh 9.5%, BAZ2B block 2.0%[57.1 µM], G9a block -10.2%[59 µM] and JMJD2A Tudor inh -13.3%.
`O=C(C1CC(c2ccc(F)cc2)=NO1)N1CCc2ccccc2C1` (stereo unspecified) gave HP1b chromo inh 26.5%, BAZ2B block 3.5%, G9a block 14.0% and JMJD2A Tudor inh -21.8%.
For COc1ccccc1OCCCCCCN1CCOCC1 the results were HP1b chromo inh inconclusive, L3MBTL1 block 4.3%, BAZ2B block 50.1µM*, G9a block 12.6µM* and JMJD2A Tudor inh 20µM*.
Screening O=C(c1ccc([N+](=O)[O-])o1)N1CCN(Cc2ccccc2)CC1 returned HP1b chromo inh 65.4%, L3MBTL1 block -2.2%, BAZ2B block -2.7% and JMJD2A Tudor inh -1.0%.
`CCOC(=O)C(=NC1CCCCC1)NNc1cccc(C(F)(F)F)c1` gave HP1b chromo inh 2.9%, L3MBTL1 block -5.2%, BAZ2B block -27.0%, G9a block 50.1µM* and JMJD2A Tudor inh -35.6%.
`c1ccc(Nc2ccccn2)nc1` gave HP1b chromo inh 3.8%, BAZ2B block inconclusive, G9a block 0.501µM* and JMJD2A Tudor inh inconclusive.
For CCOC(=O)c1c(S(=O)(=O)NCC(=O)Nc2cccc(SC)c2)c(C)n(C)c1C the results were HP1b chromo inh 9.1%, BAZ2B block -22.0%, G9a block -0.3%[59 µM] and JMJD2A Tudor inh inconclusive.
O=C1CCCN1CN1CCCCC1 was read as HP1b chromo inh inconclusive, L3MBTL1 block 7.6%, BAZ2B block 79.4µM*, G9a block -131.4%[59 µM] and JMJD2A Tudor inh inconclusive.
For COC(=O)c1ccc(CSc2nc3ccccc3c(=O)n2-c2ccc(OC)c(OC)c2)o1 the results were HP1b chromo inh -1.8%, BAZ2B block -39.0%, G9a block -8.3%[12.7 µM] and JMJD2A Tudor inh -33.1%.
For NNC(=O)c1cncn1-c1ccc(F)cc1 the results were HP1b chromo inh 57.1%, L3MBTL1 block -1.0%, BAZ2B block 50.1µM*, G9a block 0.3% and JMJD2A Tudor inh inconclusive.
`O=C(Nc1cccc(S(=O)(=O)NC2=NCCCCC2)c1)c1ccc(Cl)cc1` gave HP1b chromo inh 35.3%, L3MBTL1 block 4.0%, BAZ2B block 26.4%, G9a block 50.1µM* and JMJD2A Tudor inh -2.8%.
`Fc1ccccc1-n1ncc2c1ncn1nc(Cc3ccccc3)nc21` gave HP1b chromo inh 23.8%, BAZ2B block 4.1%, G9a block -9.6%[59 µM] and JMJD2A Tudor inh -2.4%.
For Cc1ccc2c(c1)/C(=C/c1ccccc1)C(=O)N2 the results were HP1b chromo inh -8.1%, BAZ2B block inconclusive, G9a block 13.1% and JMJD2A Tudor inh inconclusive.
For CCN(CC)C(=O)Cn1c(=O)nc(-c2ccccc2F)c2cc(Cl)ccc21 the results were HP1b chromo inh 3.8%, BAZ2B block -0.8%, G9a block 1.3%[59 µM] and JMJD2A Tudor inh -7.9%.
C=CCNc1nc(-c2c(C)nc3ncccn23)cs1 was read as HP1b chromo inh 14.3%, L3MBTL1 block -2.1%[2.29 µM], BAZ2B block -4.0%, G9a block 4.6%[0.501 µM] and JMJD2A Tudor inh -11.0%.
COc1ccc(NC2CCCN(C(=O)CCc3ccccc3F)C2)cc1 (stereo unspecified) was read as HP1b chromo inh 6.2%, BAZ2B block -36.3%[57.1 µM], G9a block 50.1µM* and JMJD2A Tudor inh inconclusive.
CCN1CCN(c2ncnc3c2c(-c2ccccc2)cn3-c2ccc(F)cc2)CC1 was read as HP1b chromo inh 27.5%, BAZ2B block inconclusive, G9a block inconclusive and JMJD2A Tudor inh 39.8µM*.
`COc1ccc(C(=O)c2sc(Nc3ccccc3)nc2N)cc1OC` gave HP1b chromo inh -24.0%, BAZ2B block -32.5%, G9a block 70.8µM* and JMJD2A Tudor inh inconclusive.
Screening COc1ccc(C(CC(=O)c2ccc(C)cc2)Nc2ccc([N+](=O)[O-])cc2)cc1 (stereo unspecified) returned HP1b chromo inh -11.3%, L3MBTL1 block -1.9%, BAZ2B block -38.1%, G9a block inconclusive and JMJD2A Tudor inh inconclusive.
Screening COc1cc(NC(=S)N2CCN(c3ccccn3)CC2)c(OC)cc1Cl returned HP1b chromo inh -38.0%, L3MBTL1 block -1.1%, BAZ2B block -25.7%, G9a block 15.8µM* and JMJD2A Tudor inh inconclusive.
